Assay outcomes as filed in PubChem BioAssay.
The list is a sample of the results.
aSyn UTR act: Activators via SNCA 5'UTR binding, MLPCN. alpha-synuclein 5'UTR reporter, activators screen. activity score, % (tested at 7.5 µM), hits read low. 300,000 tested, 7.1% active. AID 1814, 2009; in the data active = activity score below about -60%
* marks the source's active call; other numbers are inactive results.

SMILES	aSyn UTR act
CCCN1C(=O)c2cccc3c(N4CCCCC4)ccc(c23)C1=O	-83.1*
Cc1cc(NC(=O)c2cnn3cccnc23)no1	-83.2*
CCC(Oc1ccccc1)C(=O)Nc1ccc(-c2nnc(-c3ccco3)o2)cc1 (stereo unspecified)	-96.8*
CCCc1ccc(-c2cc(C(=O)N/N=C/c3ccc([N+](=O)[O-])o3)c3ccccc3n2)cc1	-74.7*
COc1cc(/C=N/NC(=S)Nc2cccc(C(=O)O)c2)ccc1O	70.2
O=C(/C=C/c1ccc(OC(F)F)cc1)Nc1cccc(S(=O)(=O)NC2=NCCCCC2)c1	-71.8*
CN1c2ccsc2/C(=N/Nc2ccc(F)cc2)CS1(=O)=O	-187.0*
Cc1cc(C(=O)C(C)Sc2cccc[n+]2[O-])c(C)n1-c1ccc(Cl)cc1 (stereo unspecified)	-82.1*
Cc1[nH]n(-c2ccc(Cl)cc2)c(=O)c1N=Nc1cccnc1	-92.6*
CC(=O)Nc1ccc(-n2cc(-c3ccccc3)[nH]c2=S)cc1	-80.8*
CSc1nsc(NC(=O)Cc2ccccc2)n1	-85.4*
COn1c(-c2ccc(Cl)cc2)nc2ccc(Cl)cc21	-114.4*
O=C(NNC(=O)c1ccccc1F)c1cccc(-n2cccc2)c1	-73.9*
Cc1ccc2c(c1)N=C(c1ccc(Cl)cc1)CO2	-152.0*
CC1CCc2c(sc(NC(=O)c3nc4ncccn4n3)c2C#N)C1 (stereo unspecified)	-147.9*
Cc1ccccc1NCC(=O)N/N=C/C(Br)=C/c1ccccc1	-66.1*
COc1ccc(COC(=O)c2cc([N+](=O)[O-])ccc2N2CCOCC2)cc1F	68.3
O=C(NC1=NCCS1)c1cc(-c2ccc(-c3ccccc3)cc2)nc2ccccc12	-88.2*
Cc1cccc(NC(=O)Nc2ccc(Br)cc2)n1	-126.8*
Cc1ccc2c(c1)c(C)c(C)n2CC(O)Cn1nnc2ccccc21 (stereo unspecified)	-70.1*
COc1ccc(C(=O)C[n+]2cn(C(F)F)c3ccccc32)c(F)c1	-116.9*
COc1cc(C2C=C(Nc3ccccc3)C(=O)N2c2ccccc2)ccc1O (stereo unspecified)	-72.1*
O=C(CCS(=O)(=O)c1ccccc1)Nc1ccc(-c2nc3ccccc3s2)c(O)c1	-93.1*
c1ccc(CCc2nc(-c3cccnc3)no2)cc1	-90.1*
CC1CCc2c(sc(NC(=O)COC(=O)C3CCCO3)c2C#N)C1 (stereo unspecified)	-68.4*
SMILES	aSyn UTR act
CCOC(=O)c1sc(N/N=C/c2cccc(C)c2)nc1C	-175.3*
Cc1snc2sc(C(=O)c3ccc(F)cc3)c(N)c12	-95.7*
C/C(N)=C(/C#N)C(=O)CSc1nnnn1-c1ccc(C)cc1	-89.8*
CN(C)S(=O)(=O)c1ccc2nc(NC(=O)c3cccnc3)sc2c1	-68.4*
CCC(=O)Nc1ccc(NC(=O)c2cccc(OC)c2)nc1	-171.5*
CCCCn1nnc(N(C(=O)c2cccs2)C(=O)c2cccs2)n1	-88.7*
CCc1ccc2oc(-c3cc(N)ccc3Cl)nc2c1	-62.5*
COc1cc(/C=C/c2cc[n+](C)cc2)ccc1OCC(=O)Nc1ccccc1	-76.4*
O=C(Nc1ccc(Cl)c(Cl)c1)Nc1nccs1	-63.8*
CSc1ncc(-c2ccc(Cl)cc2)[nH]1	-145.0*
Cc1cc(C(=O)COC(=O)c2ccc(Br)o2)c(C)n1Cc1ccco1	-115.6*
Oc1ccc(N=Nc2n[nH]c(-c3ccc(Cl)cc3)n2)cc1	-109.3*
Cc1cc(NCc2ccccn2)nc2ccccc12	-86.8*
COc1ccc(Nc2cc(C)c3ccccc3n2)cc1	-100.9*
Cc1ccc2nc(-c3ccsc3)c(NC3CCCC3)n2c1	-64.5*
COc1ccccc1C(=O)Nc1cc(-c2ccc(C)cc2)no1	-177.7*
CCOC(=O)Cc1cnc(NC(=O)c2ccccc2)s1	-112.8*
Cc1cc(N2CCOCC2)nc2ccc(NC(=O)CCC(=O)N3CCN(c4ccccc4F)CC3)cc12	-126.8*
COc1cccc(-c2cc(=O)c3cc(NC(=O)c4ccc(N(C)C)cc4)ccc3[nH]2)c1	115.0
Cc1ccc(NC(=S)NNC(=O)c2ccco2)cc1	-74.3*
COC1=C(Nc2ccccc2)C(=O)c2ccccc2C1=O	-73.4*
CN(Cc1cnc2nc(N)nc(N)c2n1)c1ccc(C(=O)N[C@@H](CCC(=O)O)C(=O)O)cc1	77.5
Cc1cc(/C=C(\C#N)c2nc3ccccc3[nH]2)c(C)n1C	-223.5*
CCCCn1c(=O)[nH]c(=O)c2c1nc(Cn1ncc(Cl)c(Cl)c1=O)n2CCC	-106.0*
CCS(=O)(=O)N1CCC(c2nc(-c3ccc(C)cc3)no2)CC1	-77.7*
SMILES	aSyn UTR act
C=CCSc1nnc(-c2ccc(Cl)cc2Cl)o1	-78.5*
CC(=O)c1c(C)[nH]c(C(=O)Nc2ccc(C)cc2Br)c1C	-131.1*
Cc1cc(C(=O)CSc2ccccc2)cc(C)c1O	-160.1*
Oc1c(N=NC(=S)Nc2ccccc2F)c2ccccc2n1Cc1ccc(Cl)cc1	70.1
CCCN1CCC(=O)N([C@H](CSc2ccccc2)CC(C)C)CC1	-99.7*
CC(=O)NC(=S)Nc1ccc2oc(-c3cc(F)c(F)cc3Cl)nc2c1	-111.2*
c1ccc(-c2onc3cc4c(cc23)OCCO4)cc1	-167.1*
Cc1nc(N)sc1-c1csc(Nc2ccc(Cl)cn2)n1	-141.6*
Cc1ccc(-c2nc3ccccc3n2C)o1	-154.6*
c1ccc(-c2nccc(-c3ccc4c(c3)OCO4)n2)cc1	-105.2*
Oc1c(C=Nc2ccccc2)sc2ccccc12	-65.2*
